# Reference: the OligoGym collection
# Biological target: CT47A1
# Assay: pooled miR-30 sensor sort-seq; sequence = guide strand
# Conditions: shRNA
row,Sequence,sensor-assay potency score (higher = more potent)
1,TTGTTTTCTGCATCCTTCTCTT,-0.0876
2,TTTAGTGACTTCCTCTGGGGCC,-0.087
3,TATGAGGATGTGGTCGTTGTGA,-0.634
4,TGTTCTTTCTCTTCCTCGCCTG,0.234
5,TTCCTCGCCTGCAGCATCTTGG,-0.775
6,TTGTTCTTTCTCTTCCTCGCCT,0.277
7,TATCTGAGTCCTCCTCGGCGCT,-1.49
8,TTCTCTATGAGGATGTGGTCGT,0.0532
9,TCACCTTGTTTTCTGCATCCTT,0.106

# Biological target: CTBP2
# Assay: as above
# Conditions: shRNA
row,Sequence,sensor-assay potency score (higher = more potent)
1,ACAAATTCTGTCCAATCGCTGT,-0.83
2,TCGTTTAGAACCTTCTCGTGGA,0.661
3,TTCTGTCCAATCGCTGTCTCTT,-0.623
4,TTGAGATTGCAGTGCAAGGAGA,-0.597
5,TTGTGAGTCACTGGGATGCCTC,-1.08
6,TTGCTGGTCTATTACTGACCAA,-0.982
7,AATTTCTTAAGCTTTCTGGGAT,0.0586
8,AATCGCTGTCTCTTGACTTTGT,0.0201
9,TTATGTTCGTTGAGATTGCAGT,-0.485
10,TTCGGGGCATCTTTCAACGGAC,-0.791
11,TCGCTGTCTCTTGACTTTGTGC,-1.38
12,TTCGTTGAGATTGCAGTGCAAG,-1.27
13,TATGGTAAAGTCATTGATGAGG,-1.17
14,TAAGGCTTTCTCGTCCACCAGG,-0.686
15,TGCTGGTCTATTACTGACCAAG,-1.63
16,TAAAATATGACGCTGAATCCAA,-0.138
17,TTGCTTGCTGGTCTATTACTGA,-0.788
18,TTTCCTGCGTCGACTGCGCGTC,-0.459
19,TTGCAGTGCAAGGAGACGCAGT,-0.883
20,TACCTTCACAAATTCTGTCCAA,-0.0172
21,TAGAGTCCGCTGTCTCTTCCAC,-0.12
22,TATCCGCACGATCACTCTCAGG,-1.62
23,TTCGTTTAGAACCTTCTCGTGG,-0.189
